Experimental findings from PubChem BioAssay are described below.

Unmarked numbers belong to inactive results. For some assays here: Potency and affinity values are given separately. The source made the active and inactive calls. Unless noted, the rule behind the calls is not given here.

Assay [1] is described as follows: antimalarial activity against Dd2 strain (AID 2302;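 active = growth inhibition above 50% at the single 2 µM test dose, taken to imply half-maximal potency below 2 µM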;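 note: 0% = DMSO untreated growth and 100% = chloroquine plus artemisinin killed control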). The settings on record: P. falciparum Dd2 in RBCs, LDH growth readout, 72 h; at 2 µM; active compounds read high.
Assay [2] is described as follows: human hepatoma cell viability loss – ATP luminescence, cytotoxicity control for P. falciparum antimalarial project, primary screen (AID 2303;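 active = inhibition above 50%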;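 note: 0% = DMSO wells and 100% = digitonin-killed cells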). The settings on record: HepG2 viability, 24-48 h, at 10 µM, active compounds read high.
Assay [3] concerns the target L-lactate dehydrogenase (Plasmodium falciparum (isolate CDC / Honduras)) (UniProt Q27743). Description: PfLDH activity inhibition – cell lysate, 3D7 strain, counter-screen for P. falciparum growth inhibition project (AID 2304).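 Note: 0% = vehicle and 100% = reference inhibitor.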 The settings on record: P. falciparum 3D7 crude extract, LDH APAD/NBT absorbance; at 2 µM; active compounds read high. For orientation: A counterscreen serves to expose hits that act by an unwanted route or on another target.

Assay [4] is described as follows: inhibition of 3D7 malaria parasite growth – strain 3D7 (AID 2306).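 Note: 0% = DMSO wells and 100% = chloroquine plus artemisinin control wells.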 The settings on record: P. falciparum 3D7 erythrocytic growth, LDH absorbance, 72 h; at 2 µM; active compounds read high.
Assay [5] concerns the target Calcium-dependent protein kinase 1 (Plasmodium falciparum (isolate 3D7)) (UniProt P62344). Kind of assay: PfCDPK1 kinase inhibitors, biochemical, TCAMS library (AID 1159585; cut-off not given, nearly all actives have IC50 up to about 0.98 µM;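 note: inhibitors leave more ATP so luminescence rises with inhibition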). The settings on record: recombinant PfCDPK1, Kinase-Glo ATP depletion luminescence. For orientation: In Kinase-Glo more light means more ATP remaining.
The target in assay [6] is Plasmodium falciparum protein kinase 6 (PK6, PF3D7_1337100) (UniProt Q8IDW1). Kind of assay: PfPK6 kinase inhibitors, biochemical, TCAMS library (AID 1159586). The following applies: recombinant PfPK6, Kinase-Glo ATP depletion luminescence.
Assay [7] concerns the target Protein kinase 7 (PK7), Plasmodium falciparum 3D7 (PF3D7_0213400) (UniProt Q7YTF7). Kind of assay: inhibition of Plasmodium PK7 catalytic activity – biochemical, TCAMS antimalarial set, Kinase-Glo luminescence (AID 1159587). The settings on record: recombinant PfPK7, Kinase-Glo ATP depletion luminescence.
Assay [8] addresses Calcium-dependent protein kinase 4 (Plasmodium falciparum (isolate 3D7)) (UniProt Q8IBS5). Kind of assay: PfCDPK4 kinase inhibitors, biochemical, TCAMS library (AID 1159588; cut-off not given, nearly all actives have IC50 up to about 0.91 µM). The settings on record: recombinant PfCDPK4, Kinase-Glo ATP depletion luminescence.

Protein kinase 7 (PK7), Plasmodium falciparum 3D7 (PF3D7_0213400), sequence (Q7YTF7 1-343): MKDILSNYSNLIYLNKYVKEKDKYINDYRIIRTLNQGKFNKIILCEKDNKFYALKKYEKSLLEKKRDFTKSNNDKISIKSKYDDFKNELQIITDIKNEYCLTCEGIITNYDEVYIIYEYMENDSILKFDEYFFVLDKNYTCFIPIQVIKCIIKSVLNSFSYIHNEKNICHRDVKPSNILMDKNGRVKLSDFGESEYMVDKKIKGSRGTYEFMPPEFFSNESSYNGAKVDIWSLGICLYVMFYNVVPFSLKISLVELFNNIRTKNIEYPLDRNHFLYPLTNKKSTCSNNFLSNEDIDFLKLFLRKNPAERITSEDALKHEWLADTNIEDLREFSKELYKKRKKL
Plasmodium falciparum protein kinase 6 (PK6, PF3D7_1337100), sequence (Q8IDW1 1-305): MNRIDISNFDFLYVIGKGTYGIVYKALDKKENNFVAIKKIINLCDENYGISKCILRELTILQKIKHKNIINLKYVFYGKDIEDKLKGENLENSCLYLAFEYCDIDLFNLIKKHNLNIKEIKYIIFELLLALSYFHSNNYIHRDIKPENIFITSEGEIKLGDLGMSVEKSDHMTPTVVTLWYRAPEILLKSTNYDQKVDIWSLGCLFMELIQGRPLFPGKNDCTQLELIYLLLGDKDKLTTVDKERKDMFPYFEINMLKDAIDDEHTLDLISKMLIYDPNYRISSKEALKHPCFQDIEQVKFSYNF
Calcium-dependent protein kinase 4 (Plasmodium falciparum (isolate 3D7)), sequence (Q8IBS5 whole entry, looked up): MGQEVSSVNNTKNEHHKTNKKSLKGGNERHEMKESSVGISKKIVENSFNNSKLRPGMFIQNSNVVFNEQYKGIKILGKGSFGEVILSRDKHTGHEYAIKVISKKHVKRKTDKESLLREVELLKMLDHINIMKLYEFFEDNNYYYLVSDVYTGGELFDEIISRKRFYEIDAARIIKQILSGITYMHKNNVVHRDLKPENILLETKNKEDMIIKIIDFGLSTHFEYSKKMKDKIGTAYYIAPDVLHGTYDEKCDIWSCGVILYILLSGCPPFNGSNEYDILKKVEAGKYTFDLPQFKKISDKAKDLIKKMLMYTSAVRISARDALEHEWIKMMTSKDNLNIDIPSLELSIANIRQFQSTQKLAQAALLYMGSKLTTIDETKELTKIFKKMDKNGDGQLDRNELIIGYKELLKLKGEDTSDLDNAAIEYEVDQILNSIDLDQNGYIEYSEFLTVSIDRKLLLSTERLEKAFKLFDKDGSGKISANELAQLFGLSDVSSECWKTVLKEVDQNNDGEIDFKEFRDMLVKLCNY
L-lactate dehydrogenase (Plasmodium falciparum (isolate CDC / Honduras)), sequence (Q27743 whole entry, looked up): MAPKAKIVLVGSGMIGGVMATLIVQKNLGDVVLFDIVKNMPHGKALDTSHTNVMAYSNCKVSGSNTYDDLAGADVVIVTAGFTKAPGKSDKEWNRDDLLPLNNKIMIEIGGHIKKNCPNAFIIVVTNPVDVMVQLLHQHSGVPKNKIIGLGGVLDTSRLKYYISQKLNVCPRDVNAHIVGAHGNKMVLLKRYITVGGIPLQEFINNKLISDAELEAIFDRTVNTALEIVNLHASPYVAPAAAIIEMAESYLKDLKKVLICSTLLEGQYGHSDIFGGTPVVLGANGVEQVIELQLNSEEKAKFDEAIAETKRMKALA
Calcium-dependent protein kinase 1 (Plasmodium falciparum (isolate 3D7)), sequence (P62344 whole entry, looked up): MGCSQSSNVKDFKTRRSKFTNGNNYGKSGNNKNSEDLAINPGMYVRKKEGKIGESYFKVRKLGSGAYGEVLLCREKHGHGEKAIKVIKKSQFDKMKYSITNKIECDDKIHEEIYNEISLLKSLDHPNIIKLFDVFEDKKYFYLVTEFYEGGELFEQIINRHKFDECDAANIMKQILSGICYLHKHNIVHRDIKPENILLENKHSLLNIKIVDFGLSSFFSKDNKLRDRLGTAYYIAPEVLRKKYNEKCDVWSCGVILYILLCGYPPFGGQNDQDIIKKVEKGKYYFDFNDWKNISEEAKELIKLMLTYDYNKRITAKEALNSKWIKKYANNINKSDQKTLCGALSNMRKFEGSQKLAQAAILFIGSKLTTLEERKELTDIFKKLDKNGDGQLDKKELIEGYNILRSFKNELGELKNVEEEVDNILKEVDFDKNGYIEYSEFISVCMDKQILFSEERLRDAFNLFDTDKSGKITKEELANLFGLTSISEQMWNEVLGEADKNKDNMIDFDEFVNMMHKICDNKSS

On to `CN(C)c1nc2cc(-n3cnc4cc(-c5ccc(Cl)cc5)sc4c3=O)ccc2n1CCCN1CCCC1`, for which the growth inhibition in assay [1] was 73% (active); in assay [4] it was 97% (active). For the same molecule, the inhibition (commonly the drop in the measured response relative to a control, in per cent) is 99% (active) in assay [2] and 2% in assay [3]. Moreover, the outcome in assay [5], in assay [6], in assay [7] and in assay [8] was inactive.
`CCCCCCCc1c2c(C)c(C(=O)OCC)nc-2cc2n1CC(C)=C2C`: the growth inhibition in assay [1] is 10%; in assay [4], 89% (active). Also, the inhibition was 11% in assay [2] and 1% in assay [3]. Also, the outcome in assay [5], in assay [6], in assay [7] and in assay [8] was inactive.
Take `Cc1cccc2[nH]c(-c3ccc(-c4cccc(CNCCN5CCNCC5)c4)cc3)nc12`: the growth inhibition is 2% in assay [1] and 85% (active) in assay [4]. The inhibition was 9% in assay [2] and 1% in assay [3]. Further, the outcome in assay [5], in assay [6], in assay [7] and in assay [8] was inactive.
As to `O[C@H]1[C@H](OCc2ccc(-c3ccccc3)cc2)CC[C@@H]1N1CCCCC1`, the growth inhibition is 101% (active) in assay [1] and 96% (active) in assay [4]. Besides, the inhibition in assay [2] and in assay [3] was 9% each time. The outcome in assay [5], in assay [6], in assay [7] and in assay [8] was inactive.
Regarding `COc1cccc(CN2CCN(C(c3ccccc3)c3ccccc3)CC2)c1O`, the growth inhibition in assay [1] is 98% (active); in assay [4], 99% (active). The inhibition is 6% in assay [2] and 2% in assay [3]. Further, the outcome in assay [5], in assay [6], in assay [7] and in assay [8] was inactive.
Consider `CCCc1cc(Cc2cnc(N)nc2N)cc(CCC)c1O`, for which the figures for the growth inhibition in assay [1] and in assay [4] were 5% and 96% (active), respectively. Moreover, the inhibition in assay [2] was 64% (active); in assay [3] it was 2%. The result in assay [5], in assay [6], in assay [7] and in assay [8] was inactive.
Take `N#Cc1ccc(-c2ccc(OCC(O)CN3CCCN(C(=O)C(c4ccc5c(c4)OCO5)N4CCN(C/C=C/c5ccccc5)CC4)CC3)cc2)cc1` (configuration not stated): the growth inhibition in assay [1] is 77% (active); in assay [4], 99% (active). Further, the values for the inhibition in assay [2] and in assay [3] were 25% and 3%, respectively. The outcome in assay [5], in assay [6], in assay [7] and in assay [8] was inactive.
`CCc1cc2c(=O)c(-c3nc(C)cs3)c([C@H](N)Cc3ccc(O)cc3)oc2cc1O`: the growth inhibition in assay [1] was 19%; in assay [4] it was 101% (active). For the same molecule, the inhibition in assay [2] is 11%; in assay [3], 1%. Also, the result in assay [5], in assay [6], in assay [7] and in assay [8] was inactive.
With `CC(C)CCN1CCC(Oc2ccc(NC(=O)c3cccs3)cc2Cl)CC1`, the figures for the growth inhibition in assay [1] and in assay [4] were 96% (active) and 97% (active), respectively. The inhibition is 31% in assay [2] and -6% in assay [3]. In addition, the result in assay [5], in assay [6], in assay [7] and in assay [8] was inactive.
Regarding `CC1CCCN(Cc2c(O)ccc3c(=O)c(-c4nc5ccccc5s4)c(N)oc23)C1` (configuration not stated), the growth inhibition in assay [1] was 99% (active); in assay [4], 100% (active). Moreover, the figures for the inhibition in assay [2] and in assay [3] were 20% and -2%, respectively. In addition, the result in assay [5], in assay [6], in assay [7] and in assay [8] was inactive.
Regarding `COc1ccc2c(c1)CC(CNC[C@H](O)c1cccc(Cl)c1)CC2` (some centres not stated), the growth inhibition was 73% (active) in assay [1] and 94% (active) in assay [4]. Further, the inhibition in assay [2] is 1%; in assay [3], 7%. Besides, the outcome in assay [5], in assay [6], in assay [7] and in assay [8] was inactive.
As to `Cc1ccccc1C1CCN(C2CCC(NC(=O)/C=C/c3cccc(C(F)(F)F)c3)CC2)CC1` (configuration not stated), the growth inhibition in assay [1] was 54% (active); in assay [4] it was 100% (active). The results for the inhibition in assay [2] and in assay [3] were 96% (active) and -4%, respectively. Further, the outcome in assay [5], in assay [6], in assay [7] and in assay [8] was inactive.
For the molecule `CN(C)Cc1cccc(-c2ccc(NC(=O)c3ccc4c(=O)n(C5CCCCC5)cnc4c3)cc2)c1`, the growth inhibition was 53% (active) in assay [1] and 96% (active) in assay [4]. The inhibition in assay [2] was 92% (active); in assay [3] it was -3%. Besides, the outcome in assay [5], in assay [6], in assay [7] and in assay [8] was inactive.
In the case of `CCCCCC(C)C(C)c1cc(O)c2c(c1)OC(C)(C)CC2(O)c1ccnn1C` (configuration not stated), the values for the growth inhibition in assay [1] and in assay [4] were 95% (active) and 98% (active), respectively. Moreover, the inhibition in assay [2] is 20%; in assay [3], 4%. For the same molecule, the outcome in assay [5], in assay [6], in assay [7] and in assay [8] was inactive.
`O=C(Nc1cccc(C(F)(F)F)c1)c1cccc(S(=O)(=O)NCC2CCN(CC3CCCCC3)CC2)c1`: the growth inhibition in assay [1] was 5%; in assay [4], 97% (active). Besides, the inhibition in assay [2] was 27%; in assay [3] it was 0%. For the same molecule, the result in assay [5], in assay [6], in assay [7] and in assay [8] was inactive.
As for `Cc1cc(NC(=O)Nc2ccc(C#N)cc2)c2ccccc2n1`, the growth inhibition in assay [1] was 49%; in assay [4], 100% (active). Further, the figures for the inhibition in assay [2] and in assay [3] were 88% (active) and -2%, respectively. The outcome in assay [5], in assay [6], in assay [7] and in assay [8] was inactive.
Take `Nc1cccc(CNCc2cccc(-c3csc(-c4nc5ccccc5[nH]4)c3)c2)c1`: the growth inhibition in assay [1] is 63% (active); in assay [4] it was 102% (active). For the same molecule, the inhibition was 13% in assay [2] and 4% in assay [3]. The outcome in assay [5], in assay [6], in assay [7] and in assay [8] was inactive.
Take `CCCNCc1ccc(-c2ccc(CN(CC3CCCO3)C(=O)C3CC(=O)c4ccccc43)cc2)nc1` (configuration not stated): the growth inhibition was 65% (active) in assay [1] and 101% (active) in assay [4]. The inhibition is 0% in assay [2] and 3% in assay [3]. For the same molecule, the result in assay [5], in assay [6], in assay [7] and in assay [8] was inactive.
For `CC(=O)Nc1ccc2[nH]cc(C3CCN(CC4CCN(C(=O)/C=C/c5ccc(Cl)c(Cl)c5)CC4)CC3)c2n1`, the growth inhibition in assay [1] was 99% (active); in assay [4], 100% (active). Also, the values for the inhibition in assay [2] and in assay [3] were 21% and -2%, respectively. For the same molecule, the outcome in assay [5], in assay [6], in assay [7] and in assay [8] was inactive.
